Data from the supplement of paper PMC9897528.

System: Scedosporium aurantiacum CBS 136046
Assay: growth inhibition relative to DMSO control (OD600); higher = more antifungal activity, active = 80 or more; extreme values may be limits of the assay
Details: 5 µM; 72 h; 37 °C
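Note: conidia screened in RPMI 1640 medium under 5% CO2, growth read by spectrophotometer, medium with 0.5% DMSO serving as the untreated reference.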

Growth inhibition, inactive:
O=C(Nc1ccc(F)cc1)c1nn(-c2ccccc2)c(=O)cc1Cl 32.8%
COc1cc(C)c2c(Oc3cccc(C(F)(F)F)c3)c(OC)cc(NC(C)CCCN)c2n1 (stereo unspecified) 33.4%
FC(F)(F)Oc1ccc(Nc2ccc3cccc(Cl)c3n2)cc1 25.3%
Cc1cc(Nc2ccc(F)cc2)nc(SCc2nc3ccccc3[nH]2)n1 0%
COC(=O)Nc1nc2c(C)cccc2[nH]1 0%
O=C(CCc1ccc2c(c1)OCO2)NCc1ccc(-c2ccccc2F)cc1 28.3%
O=C(O)C(Cc1c[nH]c2ccccc12)N1C(=O)c2ccccc2C1=O (stereo unspecified) 19.9%
NNC(=O)c1ccncc1 3.54%
Clc1ccc(Cn2c(CN3CCCC3)nc3ccccc32)cc1 15.5%
Cc1ccc(NC(=O)c2ccc(CN3CCN(C)CC3)cc2)cc1Nc1nccc(-c2cccnc2)n1 17.6%
CCc1cc(Nc2cc(=O)n(CCN3CCN(C(=O)c4ccccc4)CC3)c(=O)[nH]2)ccc1C 0%
O=C(NCc1cccc2ccccc12)c1cccs1 0%
CCC(CC)[C@H](NC(C)=O)[C@@H]1[C@H](O)[C@@H](C(=O)O)C[C@H]1NC(=N)N 14.3%
CC(=O)NC[C@H]1CN(c2ccc(N3CCSCC3)c(F)c2)C(=O)O1 29.2%
O=C(O)c1ccccc1Sc1ncnc2sc3c(c12)CCC3 1.9%
O=S(=O)(Nc1ccccc1)c1ccc(NC(=S)Nc2ccccc2)cc1 24.2%
